From PubChem BioAssay (NCATS)
Values without a mark were called inactive. Records with an inconclusive call do not appear. The source made the active and inactive calls. Unless noted, calls come from the whole dose curve; as a rule, active = well fitted curve in either direction with a large enough effect (not every such curve was filed as active); inconclusive = small, poorly fitted or top-dose-only effect, or another doubt; inactive = flat fitted curve, though single readings scatter.

What was measured:
[1] = target: Lysosomal acid glucosylceramidase (Homo sapiens) (UniProt P04062); experiment: Glucocerebrosidase-p2 (AID 348; in the data active = potency below about 10 µM; note: potency is the fitted concentration of half-maximal effect); settings: purified GBA, blue fluorogenic substrate, 40 min
Lysosomal acid glucosylceramidase (Homo sapiens), sequence (P04062 whole entry, looked up): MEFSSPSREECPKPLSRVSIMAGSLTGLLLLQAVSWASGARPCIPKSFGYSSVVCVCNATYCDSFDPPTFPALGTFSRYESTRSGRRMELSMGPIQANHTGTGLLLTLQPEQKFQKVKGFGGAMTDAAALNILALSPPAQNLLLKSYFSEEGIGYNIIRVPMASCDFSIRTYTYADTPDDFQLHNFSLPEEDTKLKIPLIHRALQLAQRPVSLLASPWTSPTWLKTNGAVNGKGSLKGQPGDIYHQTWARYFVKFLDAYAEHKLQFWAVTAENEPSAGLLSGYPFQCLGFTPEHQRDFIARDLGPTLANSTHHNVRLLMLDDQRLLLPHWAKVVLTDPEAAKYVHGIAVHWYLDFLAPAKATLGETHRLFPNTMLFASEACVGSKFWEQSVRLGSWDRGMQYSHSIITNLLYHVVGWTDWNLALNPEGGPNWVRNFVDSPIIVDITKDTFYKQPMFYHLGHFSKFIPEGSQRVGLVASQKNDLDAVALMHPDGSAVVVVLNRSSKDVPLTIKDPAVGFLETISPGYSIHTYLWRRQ
Outline: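 Compounds titrated from 0.6 nM upwards against 0.2 nM enzyme in pH 5.9 citric acid/KH2PO4, taurocholate, tween-20; blue fluorogenic substrate 80 uM, 40 min room temperature, stopped and read Ex 365/Em 440 for AC50.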

[2] = AP1 Signaling Pathway (AID 357); settings: ME-180 AP-1-bla reporter, EGF-induced, beta-lactamase ratio, 5 h; at 7.69 µM (top of the series) unless noted;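 note: ME-180 reporter cells stimulated with EGF at its EC50 level; % is set by controls: 0 for no effect and ±100 for the full control effect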
Outline: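 In this screen, ME-180 cells in Opti-MEM with 0.5% dialyzed FBS received EC50 EGF and compound titrations for 5 h. AP-1 reporter beta-lactamase was detected via CCF4 ratio, giving AC50 for positive and negative modulators.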

[3] = target: Cytochrome P450 1A2 (Homo sapiens) (UniProt P05177); experiment: p450-cyp1a2 (AID 410; calls by dose curve; note: potency is the fitted concentration of half-maximal effect;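 for activity change, negative = inhibition: -100% = full effect of reference inhibitor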); settings: recombinant CYP1A2, luciferin-ME demethylation, luminescence; series mostly up to 11.4 µM
Cytochrome P450 1A2 (Homo sapiens), sequence (P05177 whole entry, looked up): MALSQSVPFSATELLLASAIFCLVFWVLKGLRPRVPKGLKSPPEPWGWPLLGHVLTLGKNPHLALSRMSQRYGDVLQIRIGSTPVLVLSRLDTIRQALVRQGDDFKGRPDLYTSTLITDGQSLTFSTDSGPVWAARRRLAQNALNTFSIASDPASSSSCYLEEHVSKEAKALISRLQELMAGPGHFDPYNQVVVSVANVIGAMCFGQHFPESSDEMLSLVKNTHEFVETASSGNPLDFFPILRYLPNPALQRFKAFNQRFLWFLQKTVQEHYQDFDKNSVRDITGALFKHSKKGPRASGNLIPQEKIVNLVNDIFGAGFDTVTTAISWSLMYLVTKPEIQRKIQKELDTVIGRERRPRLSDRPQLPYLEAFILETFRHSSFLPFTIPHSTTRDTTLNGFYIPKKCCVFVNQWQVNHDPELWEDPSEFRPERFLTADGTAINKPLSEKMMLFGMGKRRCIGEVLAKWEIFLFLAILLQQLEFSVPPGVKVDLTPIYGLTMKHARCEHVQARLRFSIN
Outline: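 Inhibition was calculated relative to 57 uM furafylline (full inhibition). The reaction used human CYP1A2 at 20nM with Luciferin-ME at its Km, 100uM, driven by an NADPH-regenerating system for 60 min at room temperature.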

[4] = NFAT Signaling Pathway (AID 444); settings: Jurkat NFAT-bla M1, carbachol, beta-lactamase ratio, 5 h; at 7.69 µM (top of the series) unless noted;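 note: carbachol stimulus at about its EC50 of 1 µM final; % is set by controls: 0 for no effect and ±100 for the full control effect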
Outline: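 Read-out: CCF4 FRET ratio (460 nm/530 nm) after 1 h RT dye loading, used for %activity and AC50 from titration series. Cells: Jurkat NFAT-β-lactamase/M1 line, treated with compound plus 1 uM carbachol for 5 h, 37 °C.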

[5] = Stat Signaling Pathway (AID 446); settings: ME-180 SIE beta-lactamase reporter, IL-6 stimulated, 5 h; at 7.69 µM (top of the series) unless noted;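 note: ME-180 cervical cancer cells given 40 pM IL-6 alongside compound; SIE-controlled beta-lactamase reporter measured as 460/530 nm FRET emission ratio; % is set by controls: 0 for no effect and ±100 for the full control effect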
Outline: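 ME-180 SIE-bla cells; overnight plating; cpd + IL-6 40 pM, 5 h, 37 C; LiveBLAzer 2.5 h RT; 460/530 nm emission ratio. Normalized to 300 pM IL-6 and 125 nM JAK inhibitor controls.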

[6] = target: Glucocorticoid receptor (Homo sapiens) (UniProt P04150); experiment: GR-GFP Redistribution (AID 450;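 active = compounds whose dose series gives a full or clear partial fitted curve of increased nuclear translocation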; note: potency is the fitted concentration of half-maximal effect); settings: U2OS GR-GFP nuclear translocation, laser cytometry, 2 h
Glucocorticoid receptor (Homo sapiens), sequence (P04150 whole entry, looked up, the tested form may be a part): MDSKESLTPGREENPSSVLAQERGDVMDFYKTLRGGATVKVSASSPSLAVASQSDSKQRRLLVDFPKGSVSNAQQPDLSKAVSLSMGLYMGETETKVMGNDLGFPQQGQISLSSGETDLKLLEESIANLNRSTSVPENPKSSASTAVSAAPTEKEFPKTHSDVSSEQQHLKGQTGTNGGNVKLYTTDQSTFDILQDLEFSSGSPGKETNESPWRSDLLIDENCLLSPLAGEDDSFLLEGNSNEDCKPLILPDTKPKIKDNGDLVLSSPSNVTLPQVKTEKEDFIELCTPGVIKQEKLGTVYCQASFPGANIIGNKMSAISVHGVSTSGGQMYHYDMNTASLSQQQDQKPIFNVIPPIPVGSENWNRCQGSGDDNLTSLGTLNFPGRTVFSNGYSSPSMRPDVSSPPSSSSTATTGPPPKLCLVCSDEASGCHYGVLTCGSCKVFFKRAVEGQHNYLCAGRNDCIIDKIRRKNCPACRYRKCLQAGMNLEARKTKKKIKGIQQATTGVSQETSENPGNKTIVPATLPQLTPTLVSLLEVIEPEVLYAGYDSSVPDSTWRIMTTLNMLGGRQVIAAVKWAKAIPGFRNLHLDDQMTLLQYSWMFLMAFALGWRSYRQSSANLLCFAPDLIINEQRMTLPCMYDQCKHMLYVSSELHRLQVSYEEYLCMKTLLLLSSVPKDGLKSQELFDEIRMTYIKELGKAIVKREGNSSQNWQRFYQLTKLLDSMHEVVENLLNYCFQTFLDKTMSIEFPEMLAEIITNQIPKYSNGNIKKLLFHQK

[7] = target: Glucocorticoid receptor (Homo sapiens) (UniProt P04150); experiment: GR-EFC Redistribution (AID 451; calls by dose curve; note: potency is the fitted concentration of half-maximal effect); settings: CHO-K1 GR-EFC translocation, beta-gal luminescence, 2 h
Outline: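 Translocation of GR-ED fusion to nuclear EA restores b-gal, read by luminescence after 1 h room-temperature detection. Engineered CHO-K1 biosensor cells, 1,000/well, exposed 2 h at 37 C to titrations up to 46 uM final.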

[8] = target: Mitogen-activated protein kinase 10 (Mus musculus) (UniProt Q61831); experiment: JNK3 AlphaScreen Assay (AID 530); settings: JNK3 lysate, c-Jun phosphorylation; series mostly up to 11.4 µM;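 note: kinase came from lysate of stimulated human HepG2 cells; signal reports phosphorylation of biotinylated GST-cJun 1-79 at Ser73 with 10 µM ATP; % is set by controls: 0 for no effect and ±100 for the full control effect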
Outline: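 Room-temperature AlphaScreen kinase assay; pre-activated HepG2 lysate as JNK3 source, biotin-GST-cJun(1-79) substrate, 10 uM ATP, compound 15 min preincubation.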

[9] = target: 3',5'-cyclic-AMP phosphodiesterase 4B (Homo sapiens) (UniProt Q07343); experiment: qHTS Assay for Inhibitors of PDE-IV (AID 607; active = well fitted activation curve with a large enough effect in the main read-out, with a control signal flat, not every such curve was filed as active; note: % of control where 0% means no effect); settings: HEK293 ACTOne CNG channel cells, membrane potential fluorescence; series mostly up to 22.9 µM
3',5'-cyclic-AMP phosphodiesterase 4B (Homo sapiens), sequence (Q07343 whole entry, looked up): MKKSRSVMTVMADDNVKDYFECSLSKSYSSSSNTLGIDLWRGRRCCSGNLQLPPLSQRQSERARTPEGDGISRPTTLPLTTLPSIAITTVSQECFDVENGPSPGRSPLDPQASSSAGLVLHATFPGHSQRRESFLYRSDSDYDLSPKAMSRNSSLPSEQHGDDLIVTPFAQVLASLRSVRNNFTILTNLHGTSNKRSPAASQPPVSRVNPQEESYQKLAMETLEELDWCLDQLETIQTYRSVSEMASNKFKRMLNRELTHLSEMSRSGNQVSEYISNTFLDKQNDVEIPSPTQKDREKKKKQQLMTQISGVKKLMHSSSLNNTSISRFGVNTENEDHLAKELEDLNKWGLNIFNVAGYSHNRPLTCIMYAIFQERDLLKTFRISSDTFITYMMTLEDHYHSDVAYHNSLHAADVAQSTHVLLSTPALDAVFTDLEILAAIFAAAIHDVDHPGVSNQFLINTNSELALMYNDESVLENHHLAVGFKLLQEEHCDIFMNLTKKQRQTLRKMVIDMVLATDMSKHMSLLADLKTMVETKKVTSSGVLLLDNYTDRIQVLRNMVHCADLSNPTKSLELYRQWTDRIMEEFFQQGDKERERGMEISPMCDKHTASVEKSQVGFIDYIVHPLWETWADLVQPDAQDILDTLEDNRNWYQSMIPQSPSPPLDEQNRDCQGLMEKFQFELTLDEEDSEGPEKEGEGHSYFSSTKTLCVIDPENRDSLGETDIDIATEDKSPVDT
Outline: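 ACTOne HEK293 cells carry a modified cAMP-gated CNG channel and express endogenous PDE4; plated 1000 cells/well, compounds up to 22.9 uM final. Membrane-potential dye fluorescence (ex 535/em 590) was read; parental cells received 10 uM forskolin + 100 uM RO 20-1724.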

[10] = target: Cytochrome P450 2C19 (Homo sapiens) (UniProt P33261); experiment: qHTS Assay for Inhibitors and Substrates of Cytochrome P450 2C19 (AID 899; active = well fitted curve in the direction sought with a large enough effect; an effect the other way counts as inactive or inconclusive; note: nearly all actives have a fitted effect of over 60% in size; note: potency is the fitted concentration of half-maximal effect); settings: recombinant CYP2C19, luciferin-H EGE luminescence; series mostly up to 11.4 µM
Cytochrome P450 2C19 (Homo sapiens), sequence (P33261 whole entry, looked up): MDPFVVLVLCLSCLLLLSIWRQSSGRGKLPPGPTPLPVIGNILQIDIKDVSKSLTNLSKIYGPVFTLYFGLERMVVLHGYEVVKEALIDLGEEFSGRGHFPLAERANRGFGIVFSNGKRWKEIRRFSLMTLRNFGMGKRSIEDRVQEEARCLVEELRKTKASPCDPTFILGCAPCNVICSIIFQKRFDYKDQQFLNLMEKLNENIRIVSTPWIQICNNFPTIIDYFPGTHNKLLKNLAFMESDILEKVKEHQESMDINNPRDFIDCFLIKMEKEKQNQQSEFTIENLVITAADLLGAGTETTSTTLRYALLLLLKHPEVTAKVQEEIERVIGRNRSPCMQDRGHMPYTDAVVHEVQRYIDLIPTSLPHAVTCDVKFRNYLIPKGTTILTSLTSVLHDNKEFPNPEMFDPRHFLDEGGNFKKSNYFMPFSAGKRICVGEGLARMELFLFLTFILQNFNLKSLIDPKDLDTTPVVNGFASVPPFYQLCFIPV
Outline: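 5nM enzyme + 10uM Luciferin-H EGE (=KM), 50mM KPO4; cpd pin-transferred, 10 min 37C; NADPH regen, 60 min 37C; stopped w/ luciferin detection reagent, 20 min; luminescence. Normalized to 57uM ketoconazole (AC100).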

[11] = qHTS Assay for Identification of Small Molecule Agonists for Hypoxia Response Element Signaling Pathway (AID 914; active = well fitted activation curve with a large enough effect in the signal ratio, with a control signal flat, not every such curve was filed as active; the % refers to the signal ratio; note: % of control where 0% means no effect); settings: ME-180 (cervical carcinoma) HRE-bla reporter, beta-lactamase ratio, CoCl2, 17 h; activation: hits give high values
Outline: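 Read-out: CCF4 FRET ratio of 460nm to 530nm emission (excitation 405nm) after 2.5 hours at room temperature, taken from HRE-bla ME-180 cells that had been exposed to compound and EC50 CoCl2 for 17 hours.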

[12] = target: Cytochrome P450 3A4 (Homo sapiens) (UniProt P08684); experiment: qHTS Assay for Inhibitors and Substrates of Cytochrome P450 3A4 (AID 884; active = well fitted curve in the direction sought with a large enough effect; an effect the other way counts as inactive or inconclusive; note: nearly all actives have a fitted effect of over 50% in size; note: potency is the fitted concentration of half-maximal effect); settings: recombinant CYP3A4, Luciferin-PPXE luminescence; series mostly up to 57.1 µM
Cytochrome P450 3A4 (Homo sapiens), sequence (P08684 whole entry, looked up): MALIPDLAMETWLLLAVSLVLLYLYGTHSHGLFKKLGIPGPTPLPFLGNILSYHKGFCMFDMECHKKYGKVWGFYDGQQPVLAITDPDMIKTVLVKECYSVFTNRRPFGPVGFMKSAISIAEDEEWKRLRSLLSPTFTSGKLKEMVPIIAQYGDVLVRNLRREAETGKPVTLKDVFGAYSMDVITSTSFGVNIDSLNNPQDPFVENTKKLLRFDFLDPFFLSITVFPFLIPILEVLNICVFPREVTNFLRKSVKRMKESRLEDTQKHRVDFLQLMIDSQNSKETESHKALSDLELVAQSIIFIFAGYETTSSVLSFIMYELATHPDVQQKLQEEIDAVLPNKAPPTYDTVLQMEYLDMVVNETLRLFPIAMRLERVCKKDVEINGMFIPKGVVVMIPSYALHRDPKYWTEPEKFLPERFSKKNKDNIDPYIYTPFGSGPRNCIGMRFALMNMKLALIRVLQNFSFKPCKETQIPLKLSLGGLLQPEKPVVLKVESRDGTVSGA
Outline: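 20 nM human CYP3A4 with 25 uM Luciferin-PPXE (at KM) in 200 mM KPO4, preincubated 10 min with compound; NADPH regeneration started a 60 min RT reaction. Luciferin detected by luminescence, normalized to 57 uM ketoconazole as full inhibition.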

[13] = target: Cytochrome P450 3A4 (Homo sapiens) (UniProt P08684); experiment: qHTS Assay for Activators of Cytochrome P450 3A4 (AID 885; active = well fitted curve in the direction sought with a large enough effect; an effect the other way counts as inactive or inconclusive; note: nearly all actives have a fitted effect of over 65% in size; note: potency is the fitted concentration of half-maximal effect); settings: recombinant CYP3A4, Luciferin-PPXE luminescence, 60 min; series mostly up to 11.4 µM
Outline: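 20nM CYP3A4 + 25uM Luciferin-PPXE (=KM), 200mM KPO4; cpd 10 min RT; NADPH regen, 60 min RT; stop w/ detection buffer, 20 min; luminescence. Normalized to 57 uM ketoconazole.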

[14] = target: Cytochrome P450 2D6 (Homo sapiens) (UniProt P10635); experiment: qHTS Assay for Inhibitors and Substrates of Cytochrome P450 2D6 (AID 891; active = well fitted curve in the direction sought with a large enough effect; an effect the other way counts as inactive or inconclusive; note: potency is the fitted concentration of half-maximal effect; nearly all actives have a fitted effect of over 60% in size); settings: recombinant CYP2D6, luciferin-ME EGE luminescence; series mostly up to 11.4 µM
Cytochrome P450 2D6 (Homo sapiens), sequence (P10635 whole entry, looked up): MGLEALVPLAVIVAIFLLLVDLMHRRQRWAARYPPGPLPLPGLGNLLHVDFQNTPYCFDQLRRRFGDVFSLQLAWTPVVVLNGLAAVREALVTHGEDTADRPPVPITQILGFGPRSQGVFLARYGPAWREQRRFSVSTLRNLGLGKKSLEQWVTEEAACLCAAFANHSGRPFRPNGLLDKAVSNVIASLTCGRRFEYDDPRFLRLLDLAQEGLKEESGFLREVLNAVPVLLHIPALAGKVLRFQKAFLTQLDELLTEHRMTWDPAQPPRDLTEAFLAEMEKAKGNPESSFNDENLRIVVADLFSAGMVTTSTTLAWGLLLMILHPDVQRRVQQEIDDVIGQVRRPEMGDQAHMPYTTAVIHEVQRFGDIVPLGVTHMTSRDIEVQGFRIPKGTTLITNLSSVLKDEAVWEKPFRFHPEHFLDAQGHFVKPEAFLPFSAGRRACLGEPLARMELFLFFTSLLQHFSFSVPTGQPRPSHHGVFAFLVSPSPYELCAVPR
Outline: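 Human CYP2D6 (5 nM) with 30 uM Luciferin-ME EGE (at Km) in 100 mM KPO4, compound preincubated 10 min, then NADPH regeneration system for 60 min at room temperature. Luciferin read by luminescence; normalized to 1.43 uM quinidine.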

[15] = target: Cytochrome P450 2C9 (Homo sapiens) (UniProt P11712); experiment: qHTS Assay for Inhibitors and Substrates of Cytochrome P450 2C9 (AID 883; active = well fitted curve in the direction sought with a large enough effect; an effect the other way counts as inactive or inconclusive; note: potency is the fitted concentration of half-maximal effect; nearly all actives have a fitted effect of over 60% in size); settings: recombinant CYP2C9, luciferin-H luminescence, 60 min; series mostly up to 11.4 µM
Cytochrome P450 2C9 (Homo sapiens), sequence (P11712 whole entry, looked up): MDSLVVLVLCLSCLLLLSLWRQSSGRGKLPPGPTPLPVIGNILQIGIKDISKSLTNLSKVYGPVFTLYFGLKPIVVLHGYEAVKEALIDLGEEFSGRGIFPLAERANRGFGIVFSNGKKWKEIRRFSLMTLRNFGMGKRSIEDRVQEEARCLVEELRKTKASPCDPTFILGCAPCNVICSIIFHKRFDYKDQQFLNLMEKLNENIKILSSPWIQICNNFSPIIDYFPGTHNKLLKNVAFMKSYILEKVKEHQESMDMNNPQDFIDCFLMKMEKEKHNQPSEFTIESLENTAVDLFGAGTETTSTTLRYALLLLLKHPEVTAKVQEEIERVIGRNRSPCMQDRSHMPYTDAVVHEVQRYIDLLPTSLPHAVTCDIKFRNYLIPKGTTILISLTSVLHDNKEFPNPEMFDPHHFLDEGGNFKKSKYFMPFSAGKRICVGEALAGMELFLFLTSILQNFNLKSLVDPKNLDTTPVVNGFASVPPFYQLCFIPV
Outline: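 Inhibition of CYP2C9 is scored as loss of luminescence, with 57uM sulphaphenazole defining 100% inhibition. Substrate Luciferin-H is used at 100uM, equal to its KM; enzyme at 10nM in 25mM KPO4, 60 min at 37C with NADPH regeneration.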

SMILES | Potency [1] [µM] | activity change, negative = inhibition [2] [%] | Potency [3] | activity change, negative = inhibition [4] [%] | activity, negative = inhibition [5] [%] | Potency [6] [µM] | Potency [7] [µM] | Potency [8] | Potency [9] | Potency [10] | activation [11] [%] | activity change, negative = inhibition [3] | activity change, negative = inhibition [12] | Potency [13] | Potency [14] | Potency [15] | Potency [12]
COc1cc2c(cc1OC)C(CCN)=NCC2 | > 11.4 | 7.92 | 5.01 µM (active) | -11.2 | 8.17 | > 46 | > 9.22 | inactive | inactive | inactive |  |  |  |  |  |  | 
Cc1cc(C2(c3cc(C)c(O)c(C(=O)O)c3)OS(=O)(=O)c3ccccc32)cc(C(=O)O)c1O | > 11.4 | -7.31 | inactive | -1.56 | 2.58 | > 46 | > 9.22 | inactive | inactive |  | -3.84 |  |  |  |  |  | 
O=C(Cn1ccc(=O)[nH]c1=O)Nc1ccc(C(=O)O)c(O)c1 | > 11.4 | 13.2 |  | 18.3 | 2.74 | > 46 | > 9.22 | inactive | inactive |  | 6.06 | -16.5% [at 2.29 µM] |  |  |  |  | 
CC(=O)OCC(=O)[C@]12OC(C)(C)O[C@@H]1C[C@H]1[C@H]3CC=C4C[C@@H](O)CC[C@]4(C)[C@H]3CC[C@]12C | > 11.4 | 8.77 | inactive | -9.45 | 5.43 | > 46 | > 9.22 | inactive |  |  |  |  | 69.9% [at 11.4 µM] | 3.16 µM (active) |  |  | 
CC1(C)[C@@H]2CC[C@]1(CC(=O)O)[C@H](Cl)C2 | > 11.4 | 9.82 | inactive | 2.95 | 6.68 | > 46 | > 9.22 | inactive | inactive |  | 2.22 |  |  |  |  |  | 
O=C(O)C(Sc1ccc(Cl)cc1)Sc1ccc(Cl)cc1 | > 11.4 | 0.225 |  | -19.6 | -29.3 | > 46 | > 9.22 | inactive | inactive |  | -0.83 | -27.8% [at 2.29 µM] |  |  |  |  | 
Cn1cnc([N+](=O)[O-])c1Sc1nc(N)nc2c1ncn2Cc1ccccc1 | > 11.4 | 0.181 | 3.16 µM (active) | -1.11 | 1.04 | > 46 | > 9.22 | inactive | inactive |  | -1.88 |  |  |  |  |  | 
Cc1cc(C(C)(C)C)cc(CNC2CCCCC2)c1O | > 11.4 | 8.19 | 3.16 µM (active) | 22.7 | 10.5 | > 46 | > 9.22 | inactive |  | 20 nM (active) |  |  |  |  | 501 nM (active) |  | 
C/C(=N/S(=O)(=O)c1ccc(Cl)c(Cl)c1)OCC(C)(C)C | > 11.4 | 2.66 | inactive | 20 | 1.9 | > 46 | > 9.22 | inactive | inactive |  | 8.96 |  |  |  |  |  | 
Cc1c(NC(=O)Nc2c(Cl)cccc2Cl)c(=O)n(-c2ccccc2)n1C | > 11.4 | 4.18 | inactive | -0.333 | -1.35 | > 46 | > 9.22 | inactive | inactive |  | -3.31 |  |  |  |  |  | 
O=C(O)C1(Nc2ccc(Cl)cc2)CCCC1 | > 11.4 | -1.27 | inactive | 7.56 | 5.72 | > 46 | > 9.22 | inactive | inactive |  | 0.664 |  |  |  |  |  | 
OCCCNCc1ccccn1 | > 11.4 | -3.7 |  | 5.11 | 5.98 | > 46 | > 9.22 | inactive | inactive |  | 12.2 | -20% [at 2.29 µM] |  |  |  |  | 
O=[N+]([O-])c1ccc2c(c1)S(=O)c1ccccc1-2 (configuration not stated) | > 11.4 | 11.5 | 0.2 µM (active) | 10.5 | -13.7 | > 46 | > 9.22 | inactive | inactive |  | -10.8 |  |  |  |  |  | 
O=C(O)/C=C\C(=O)Nc1ccccn1 | > 11.4 | 1.01 | inactive | 11.9 | -1.9 | > 46 | > 9.22 | inactive |  |  | 4.82 |  |  |  |  |  | 
CN[C@@H]1NC(=O)c2ccccc2N1Cc1ccc(F)cc1 | > 11.4 | 4.91 |  | 7.06 | 4.09 | > 46 | > 9.22 | inactive | inactive |  | -6.12 | -7.6% [at 2.29 µM] |  |  |  |  | 
O=C(O)NCc1ccccc1 (tested in a mixture with another compound) | > 11.4 | 4.23 | 3.16 µM (active) | -18.9 | 1.18 | > 46 | > 9.22 | inactive |  |  | 1.79 |  |  |  | 3980 nM (active) |  | 
CC1=CC(C)(C)Nc2ccc(CSc3ccccc3)cc21 | > 11.4 | 3.94 | 0.501 µM (active) | -4.82 | -11.8 | > 46 | > 9.22 | inactive |  | 316 nM (active) |  |  |  | inactive | 631 nM (active) | 199 nM (active) | 3.98 µM (active)
